Only some compounds are listed: those with a hit (about 4.6% of all), similar ones and a draw of the others.
D1 PAM: human D1 dopamine receptor positive modulation. P21728. HEK293 TREx D1 cells, calcium flux, dopamine EC20 potentiation. potentiation, % at 10 µM. actives 0.036% (n = 360,000). AID 504651; in the data active = potentiation above about 30%; also: 0% is about no effect
Target sequence (P21728 whole entry, looked up): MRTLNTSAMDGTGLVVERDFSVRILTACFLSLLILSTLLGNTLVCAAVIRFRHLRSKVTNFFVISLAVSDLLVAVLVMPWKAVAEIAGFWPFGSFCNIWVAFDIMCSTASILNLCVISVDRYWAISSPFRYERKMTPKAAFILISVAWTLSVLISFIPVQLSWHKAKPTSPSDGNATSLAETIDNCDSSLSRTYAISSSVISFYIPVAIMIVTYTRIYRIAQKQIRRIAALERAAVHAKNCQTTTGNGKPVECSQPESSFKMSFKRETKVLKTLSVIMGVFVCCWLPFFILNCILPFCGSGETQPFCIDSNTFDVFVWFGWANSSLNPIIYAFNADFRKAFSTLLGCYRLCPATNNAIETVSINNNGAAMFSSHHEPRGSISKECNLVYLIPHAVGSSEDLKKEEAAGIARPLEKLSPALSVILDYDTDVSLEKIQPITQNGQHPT
TRHR agonist: activates the human TRH receptor | P34981 | TRHR cells, calcium flux fluo-8, FDSS agonist mode | activation, % at 2 µM | actives 0.18% (n = 360,000) | AID 493084; also: 0% is about no effect
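Read-out: compound-evoked intracellular calcium rise in TRHR cells, fluo-8 dye, kinetic FDSS fluorescence at 1 s/cycle following a 10-cycle baseline. Cells cultured overnight before dye loading (30 min–1.5 h, RT).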
TRHR PAM: allosteric enhancers of human TRH receptor; P34981; TRHR cells, fluo-8 calcium fluorescence, EC20 TRH enhancement; enhancement, % at 2 µM; actives 0.66% (n = 360,000); AID 493056; in the data active = enhancement above about 30%; also: 0% is about no effect
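Enhancer read-out: after compound pinning and an initial kinetic agonist-mode read, an EC20 of TRH (10 nM final) was injected and fluo-8 calcium signal (Ex 480/Em 530) followed at 1 s/cycle for 100 cycles in TRHR-expressing cells.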
D1 antagonist: blocks dopamine activation of the human D1 receptor; P21728; HEK293 TREx D1 cells, calcium flux, dopamine EC80; stronger effect = lower value; activity change, negative = inhibition, % at 10 µM; actives 3.2% (n = 360,000); AID 504652; in the data active = activity change below about -30%; also: % is scaled to controls: 0 for no effect and ±100 for the full control effect
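Cells carrying a force-coupled, tetracycline-inducible human D1 receptor report calcium flux. Each well gets a 10 s baseline, compound with 180 s monitoring, then an EC80 dopamine stimulus with a second 180 s kinetic read.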
D1 agonist: agonists of human D1 dopamine receptor; P21728; HEK293 T-REx D1 cells, calcium flux, agonist mode; activation, % at 2 µM; actives 1% (n = 360,000); AID 504660; also: 0% is about no effect
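Tetracycline-induced HEK293 TREx D1 cells, force-coupled to calcium signalling, were dye-loaded with a no-wash calcium kit. Compound was pin-added after a 10 s baseline. Fluorescence was read kinetically at 1 cycle/s for 180 s, with calcium rises flagged as agonism.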
Numbers without * were called inactive; ! = not confirmed by another sample. Rule as the data show it, unless noted: active = activation above about 30%; inactive = the rest.

Screening O=C(OCC#CCSc1nnc(-c2cccc3ccccc23)o1)c1ccco1 returned D1 PAM 4.9, TRHR agonist -0.8, TRHR PAM 7.8, D1 antagonist 3.4 and D1 agonist 32.2*!.
For O=C(c1ccc(F)cc1F)N1CCC(N2CCC(C(=O)N3CCOCC3)CC2)CC1 the results were D1 PAM 0.5, TRHR agonist 0.4, TRHR PAM 0.1, D1 antagonist 4.8 and D1 agonist 2.3.
Screening O=C(NC1CC2CCCC(C1)N2Cc1ccc(F)cc1)c1ccc(F)cc1 (stereo unspecified) returned D1 PAM -8.6, TRHR agonist 0.2, TRHR PAM -0.8, D1 antagonist -68.5* and D1 agonist 4.3.
For COc1ccccc1N=Nc1ccc(O)c2ncccc12 the results were D1 PAM 4.3, TRHR agonist -0.7, TRHR PAM 7.5, D1 antagonist 10.5 and D1 agonist 0.3.
Screening O=C(Nc1cccc(NC(=O)c2cccc([N+](=O)[O-])c2)n1)c1cccc([N+](=O)[O-])c1 returned D1 PAM -8.7, TRHR agonist 0.1, TRHR PAM -7.2, D1 antagonist -33.7* and D1 agonist 4.2.
`Cc1c(CN2CCN(CC(C)(C)C)C(CCO)C2)[nH]c2ccccc12` (stereo unspecified) gave D1 PAM -2.4, TRHR agonist 0.5, TRHR PAM 20.4, D1 antagonist 21.0 and D1 agonist 3.2.
CC(=O)Nc1ccc(NC(=O)c2ccc3c(c2)N(Cc2cccc(Cl)c2)C(=O)c2ccccc2S3(=O)=O)cc1 was read as D1 PAM -3.2, TRHR agonist -1.7, TRHR PAM 2.6, D1 antagonist 8.0 and D1 agonist 9.5.
Screening Cc1ccc(CCNC(=O)C2CCN(S(=O)(=O)c3ccc4c(c3)NC(=O)C(C)S4)CC2)cc1 (stereo unspecified) returned D1 PAM -3.4, TRHR agonist 0.3, TRHR PAM -5.3, D1 antagonist -29.8 and D1 agonist 4.2.
For C/C=N/NC(=O)CCNC(=O)c1ccccc1 the results were D1 PAM -4.7, TRHR agonist -1.3, TRHR PAM 33.2*, D1 antagonist -7.4 and D1 agonist 1.1.
`Cc1nc(SCC(=O)NCc2ccccc2)c2c(=O)n(C)c(=O)n(C)c2n1` gave D1 PAM -1.0, TRHR agonist 0.0, TRHR PAM 0.8, D1 antagonist -10.1 and D1 agonist 0.1.
Cc1c(-c2nc(-c3ccccc3F)no2)nnn1-c1cc(F)ccc1F was read as D1 PAM -1.9, TRHR agonist 0.5, TRHR PAM -3.9, D1 antagonist -5.8 and D1 agonist 2.2.
Screening CCn1c(SCC(=O)OC(C)C)nnc1-c1ccccc1OC returned D1 PAM -8.5, TRHR agonist -2.6, TRHR PAM -5.2, D1 antagonist -9.4 and D1 agonist 3.4.
`Cc1cccc(NC(=O)c2ccc(CN3CC(=O)N4CCCCC4C3=O)cc2)c1C` (stereo unspecified) gave D1 PAM -0.6, TRHR agonist 0.8, TRHR PAM 44.8*, D1 antagonist 1.5 and D1 agonist -0.5.
Screening CCSc1nc2c(c(=O)[nH]1)C(c1ccc(C)cc1)C1=C(CCCC1=O)N2 (stereo unspecified) returned D1 PAM -5.5, TRHR agonist 0.1, TRHR PAM -4.5, D1 antagonist -3.7 and D1 agonist 6.4.
Screening NC(=O)CSc1nnc(-c2cc(-c3cccs3)nc3ccccc23)o1 returned D1 PAM -1.3, TRHR agonist 0.2, TRHR PAM -7.3, D1 antagonist -3.8 and D1 agonist 8.7.
`COc1cccc(CNC(=O)C2CCN(S(=O)(=O)c3ccc(-n4cnnn4)cc3)CC2)c1` gave D1 PAM -1.9, TRHR agonist 1.1, TRHR PAM -3.2, D1 antagonist -24.8 and D1 agonist 0.6.
COc1ccc(S(=O)(=O)Nc2cccc(C(C)=O)c2)cc1Br was read as D1 PAM 4.5, TRHR agonist -0.1, TRHR PAM -1.7, D1 antagonist -2.0 and D1 agonist 5.9.
`CSCCCNC(=S)Nc1ccc(N2CCOCC2)cc1N1CCOCC1` gave D1 PAM -9.9, TRHR agonist 1.0, TRHR PAM -2.7, D1 antagonist 6.5 and D1 agonist 1.2.
`Clc1cccc(Cl)c1CNc1ccc(N2CCCC2)cc1` gave D1 PAM -1.9, TRHR agonist 0.5, TRHR PAM 31.0*, D1 antagonist 1.8 and D1 agonist -0.5.
`Cc1ccc(-n2[nH]c(C)c(C=Nc3ccc(Br)cn3)c2=O)cc1` gave D1 PAM -7.8, TRHR agonist 0.4, TRHR PAM 0.5, D1 antagonist -33.0* and D1 agonist 1.7.
`CSc1ccc(CN2CCN(C(C)C)C(CCO)C2)cc1` (stereo unspecified) gave D1 PAM -0.5, TRHR agonist -1.1, TRHR PAM -2.9, D1 antagonist -35.3* and D1 agonist 0.0.
For Cc1cc(OCC(=O)NNC(=O)c2ccncc2)cc(C)c1Cl the results were D1 PAM -6.0, TRHR agonist 0.0, TRHR PAM -1.5, D1 antagonist 11.8 and D1 agonist 6.7.
Screening Nn1c(SCC(=O)N2CCc3ccccc3C2)nnc1-c1cccs1 returned D1 PAM -0.6, TRHR agonist -0.7, TRHR PAM 3.1, D1 antagonist 20.3 and D1 agonist -0.1.
COC(=O)c1ccccc1NC(=O)Cn1c(-c2nonc2N)nc2ccccc21 was read as D1 PAM -10.4, TRHR agonist -0.5, TRHR PAM 1.1, D1 antagonist -67.5* and D1 agonist 0.4.
For CCN(CC)c1ccc(C=Nc2ccc(OC)c(S(=O)(=O)N3CCOCC3)c2)c(O)c1 the results were D1 PAM -8.4, TRHR agonist -2.6, TRHR PAM 2.1, D1 antagonist -32.5* and D1 agonist 0.7.
Screening COc1cc(CNC(C)(C)CO)ccc1OCC(=O)NC(C)(C)C returned D1 PAM -4.6, TRHR agonist 0.2, TRHR PAM -0.1, D1 antagonist 15.5 and D1 agonist 0.5.
`O=C(CN1C(=O)NC(Cc2ccccc2)C1=O)Nc1ccc(F)cc1` (stereo unspecified) gave D1 PAM -8.8, TRHR agonist -0.2, TRHR PAM 4.2, D1 antagonist -86.3* and D1 agonist 1.7.
Screening COC(=O)c1c(C)oc2ccc(N(C(=O)c3ccncc3)S(=O)(=O)c3ccc(OC)cc3)cc12 returned D1 PAM -4.5, TRHR agonist 0.4, TRHR PAM -4.1, D1 antagonist -47.6* and D1 agonist 0.3.
For CCOCCCNC(=S)N1CCCN(c2nc3cc(C)c(C)cc3cc2C#N)CC1 the results were D1 PAM -2.8, TRHR agonist -0.7, TRHR PAM 3.9, D1 antagonist -32.6* and D1 agonist 0.1.
Screening COc1ccccc1CNC(=O)C1CCN(S(=O)(=O)c2c(C)noc2/C=C/c2cccs2)CC1 returned D1 PAM 2.9, TRHR agonist 1.0, TRHR PAM 7.2, D1 antagonist -3.9 and D1 agonist 4.6.
For COC(=O)C1=C(C)Nc2nc(-c3ccccc3)nn2C1c1ccc(C)o1 (stereo unspecified) the results were D1 PAM -9.9, TRHR agonist -0.6, TRHR PAM -4.0, D1 antagonist -57.1* and D1 agonist 1.8.
